# Assay outcomes: PubChem BioAssay, National Center for Advancing Translational Sciences (NCATS)
# IL1B secr inh: inhibitors of inflammasome signaling (IL-1 beta secretion). THP-1 LPS/ATP IL-1B secretion, AlphaLISA, 16 h; hits give low values. activity change, % at 57.5 µM. hit rate 4.7% among 360,000; in the data active = activity change below about -50%; inconclusive = mostly about -30% to -49%
#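 Secreted IL-1B measured by AlphaLISA bead assay after 16 h compound exposure of THP-1 cells; compounds (final up to 57.5 uM) added 1 h before LPS (250 ng/mL) and ATP (1.25 mM) stimulation; lower signal means less secretion.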
# DT40 TDP1 CPT: growth inhibition of DT40 Tdp1-/-;hTDP1 cells with camptothecin (screen for TDP1 inhibitors); chicken DT40 Tdp1-/-;hTDP1 cells + 20 nM CPT, ATP luminescence, 48 h; Potency, µM (doses to about 46.2 µM), without a hit: at the top dose activity change, negative = growth inhibition, actives largely listed as inhibitors; hit rate 12% among 420,000; AID 686979; note: potency is the fitted concentration of half-maximal effect; nearly all actives have a fitted effect of over 55% in size
#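 Cell growth measured by CellTiter-Glo luminescence after a minimum 48 h, 37 C compound exposure with 20 nM CPT in Tdp1-knockout DT40 cells stably expressing hTDP1, seeded 400/well; qHTS titration format.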
# HT1080NT lethal: kills 2HG-producing HT-1080-NT fibrosarcoma cells. hit rate 1.6% among 360,000. AID 686970. Potency, µM (series often up to 46.1 µM), for the others: at the top dose activity, negative = less viability, usual class: cytotoxic. HT-1080-NT fibrosarcoma viability, CellTiter-Glo ATP luminescence, 48 h;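 note: NT is the 2HG producing partner of a matched IDH1 knockdown line; potency is the fitted concentration of half-maximal effect; 0% = DMSO-treated cells and -100% = media-only wells without cells; nearly all actives have a fitted effect of over 55% in size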
#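 Toxicity toward the 2HG-producing NT line was scored as %Activity, normalised to DMSO and no-cell wells, from CellTiter-Glo luminescence after 48 hours' treatment.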
# HT1080 IDH1KD tx: kills HT-1080 cells with IDH1 knockdown. HT-1080 IDH1 knockdown viability, ATP luminescence, 48 h. Potency, µM (highest dose often 46.1 µM), for the others: at the top dose activity, negative = toxicity, usual class: cytotoxic. hit rate 2% among 360,000. AID 686971;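 note: potency is the fitted concentration of half-maximal effect; 0% = DMSO wells and -100% = cell-free medium wells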
#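 Knockdown cells (IDH1KD HT-1080) received compounds 2 h after plating at 750 cells/well and were kept 48 h at 37 °C in 5% FBS RPMI. A CellTiter-Glo luminescence read gave % activity for curve fitting.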
# DT40 TDP1 no CPT: qHTS for Inhibitors of human tyrosyl-DNA phosphodiesterase 1 (TDP1): qHTS in cells in absence of CPT. DT40 Tdp1-/- hTDP1 cells, no CPT, ATP luminescence, 48 h. Potency, µM (top dose mostly 46.2 µM), without a hit: at the top dose activity change, negative = growth inhibition, actives largely listed as inhibitors. hit rate 15% among 420,000; note: potency is the fitted concentration of half-maximal effect; nearly all actives have a fitted effect of over 55% in size
#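 Growth kinetics read by CellTiter-Glo luminescence after ≥48 hr at 37 °C. Cells: DT40 Tdp1-/- stably carrying human TDP1, 400 per well, compound exposure in the absence of CPT (DMSO vehicle).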
# ALOX12 inh: inhibitors of human 12S-lipoxygenase ALOX12; Potency, µM (doses to about 108 µM), without a hit: at the highest dose activity change, negative = inhibition, hits mostly inhibitors; hit rate 1.1% among 580,000; purified 12hLO, xylenol orange hydroperoxide absorbance; note: potency is the fitted concentration of half-maximal effect
# Target sequence (P18054 whole entry, looked up): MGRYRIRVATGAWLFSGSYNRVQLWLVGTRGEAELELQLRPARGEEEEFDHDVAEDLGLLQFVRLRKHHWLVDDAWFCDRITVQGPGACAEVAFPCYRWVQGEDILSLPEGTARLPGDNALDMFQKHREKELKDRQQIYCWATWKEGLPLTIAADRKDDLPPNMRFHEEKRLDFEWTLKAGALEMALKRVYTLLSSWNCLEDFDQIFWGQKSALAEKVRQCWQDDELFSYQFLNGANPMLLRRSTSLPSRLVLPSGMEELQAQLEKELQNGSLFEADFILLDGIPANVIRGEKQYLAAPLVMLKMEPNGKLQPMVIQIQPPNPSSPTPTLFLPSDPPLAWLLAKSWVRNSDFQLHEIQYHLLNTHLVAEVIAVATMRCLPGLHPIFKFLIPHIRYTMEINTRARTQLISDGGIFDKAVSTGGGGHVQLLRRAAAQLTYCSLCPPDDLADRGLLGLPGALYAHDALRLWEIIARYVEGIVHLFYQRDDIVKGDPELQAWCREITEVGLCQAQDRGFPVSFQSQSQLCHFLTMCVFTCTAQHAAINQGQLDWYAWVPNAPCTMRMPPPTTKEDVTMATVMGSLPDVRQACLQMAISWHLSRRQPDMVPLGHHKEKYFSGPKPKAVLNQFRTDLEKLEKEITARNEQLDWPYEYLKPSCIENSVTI
#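 Purified human 12hLO (150 nM final) in 25 mM Hepes, 0.01% Triton X-100, pH 7.0 was preincubated 15 min at room temperature with compound. Then 40 uM arachidonic acid was added, 30 min. Hydroperoxide was read by Fe-XO absorbance ratio 573/405 nm.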
# Starred values were filed as active, the others as inactive; u = inconclusive; x = no result given; [ ] = another dose, or the depositor's remark. The entries come from a sample that favours hits as a whole. Unless noted, calls come from the whole dose curve; as a rule, active = well fitted curve in the direction sought with a large enough effect; inconclusive = small, poorly fitted or top-dose-only effect, or another doubt; inactive = no such curve, though single readings can be large; an effect the other way counts as inactive or inconclusive. Unless noted, % is set by controls: 0 for no effect and ±100 for the full control effect.
SMILES,IL1B secr inh,DT40 TDP1 CPT,HT1080NT lethal,HT1080 IDH1KD tx,DT40 TDP1 no CPT,ALOX12 inh
CN1CCN2C(=O)N(C3CCOCC3)C[C@H]2C1,x,x,x,x,x,-4%[176 µM]
CCCCCCn1c(=O)c(C(=O)Nc2nc(CC(=O)OCC)cs2)c(O)c2ccccc21,3,3.7µM*,2%,-6%,3.7µM*,0%
CCCC[N+]1(C)[C@H]2CC(OC(=O)[C@H](CO)c3ccccc3)C[C@H]1[C@H]1O[C@H]12 (some centres not stated),x,x,x,x,x,-14%[57.4 µM]
S=P(NCCNP(=S)(N1CC1)N1CC1)(N1CC1)N1CC1,8,-59%,-6%,-3%,1.3µM*,-17%
COc1cccc(C(c2nnnn2Cc2ccccc2)N2CCC(n3c(=O)[nH]c4ccccc43)CC2)c1OC (configuration not stated),0,2.6µM*,21µM*,u,3.3µM*,-24%
Cc1nc(-c2ccco2)cc([C@H]2CN3CC[C@H]2C[C@@H]3CNCc2ccccc2)n1,x,x,x,x,x,67%[176 µM]
Cc1cc(C)cc(N2C(=O)NC(=O)/C(=C\C=C\c3ccco3)C2=O)c1,-86*,5.2µM*,u,u,5.8µM*,u
CC(=O)c1cn(CCCOc2ccccc2)c2ccccc12,-4,u,-15%,-3%,16µM*,-3%
COCC(=O)NC[C@H]1C[C@@H]2CCN1C[C@@H]2c1cc(-c2cccs2)nn1C,x,x,x,x,x,61%[176 µM]
COc1cc2c(cc1OCc1ccncc1)NC(=O)C21CCN(C(=O)c2cccnc2)CC1,x,x,x,x,x,60%
Cc1ccc(C)c(S(=O)(=O)N2[C@H]3CC[C@@H]2c2cnc(-c4ccc(F)cc4)nc2C3)c1,x,x,x,x,x,-17%
CCNC(=O)N1Cc2ccccc2-n2nncc2C1,7,3%,9%,8%,-3%,-29%
CCOc1ccc(C(=O)N2CCC(c3noc(-c4ccc(S(=O)(=O)N5CCCC5)cc4)n3)CC2)cc1,x,u,x,x,16µM*,-25%
O=C(Cc1c[nH]c2ccccc12)NNCc1ccc(N(CCCl)CCCl)cc1,16,0.52µM*,-7%,-15%,0.92µM*,-27%
CC12CNCC(C)(CNC1)C2=O,x,x,x,x,x,29%
CC(C)NC(=O)N1Cc2cc(C(=O)NC3CCCCC3)nc(-c3cccc(-c4cccnc4)c3)c2[C@@H]1CCO,u,12µM*,-23%,-24%,10µM*,-13%
Cc1ccccc1CCNCc1ccc(Br)cc1,-65*,u,u,u,u,u
COC(=O)[C@@H]1C[C@H]1[C@@H](NP(=O)(c1ccccc1)c1ccccc1)c1ccccc1,70,21µM*,-8%,0%,u,23%
COc1c(Cl)cc(Cl)cc1C(=O)Nc1cccc(-c2nc3ccccc3o2)c1C,x,u,x,x,u,-1%
Cc1cc(C(=O)CS(=O)(=O)c2ccccc2)cc(C)c1OC(=O)N(C)C,34,u,-17%,-16%,18µM*,-1%
CNCC(N)C(=O)O (configuration not stated),x,x,x,x,x,11%
Cc1[nH]c2ccccc2c1C(=O)C(C)NC(C)c1ccc(F)c(F)c1 (configuration not stated),x,x,x,x,x,15%
COc1cccc(-n2c(/C=C/c3ccccc3O)nc3ccccc3c2=O)c1,x,u,x,x,26µM*,-2%
COc1ccccc1-n1c(/C=C/c2ccc(O)cc2)nc2ccccc2c1=O,u,u,-9%,0%,u,0%
CN(C[C@H]1CN2CC[C@H]1C[C@@H]2CNC(=O)c1ccccc1)c1ccccc1,x,x,x,x,x,26%[176 µM]
SMILES,IL1B secr inh,DT40 TDP1 CPT,HT1080NT lethal,HT1080 IDH1KD tx,DT40 TDP1 no CPT,ALOX12 inh
CC[C@H]1CN2CC[C@H]1C[C@@H]2CNC(=O)c1ccc(F)c(Cl)c1,x,x,x,x,x,7%[176 µM]
N#Cc1cccc(NC(=O)CSc2nc3c(cc2C#N)N2CCC3CC2)c1,x,u,x,x,16µM*,u
C#C[C@H]1CN2CC[C@H]1C[C@@H]2CNS(=O)(=O)CCC,x,x,x,x,x,8%[176 µM]
CN1C(=O)C(=Cc2ccc(N3CCOCC3)o2)C(=O)N(C)C1=O,12,-12%,23%,19%,-8%,-28%
COCCNC(=O)[C@H]1CN2CCC1C[C@@H]2Cn1cc(CCO)nn1 (some centres not stated),x,x,x,x,x,-3%[176 µM]
CCCOP(=O)(OCCC)C(Nc1ccc(C(C)C)cc1)c1ccc([N+](=O)[O-])cc1 (configuration not stated),u,u,u,u,16µM*,-21%
CS(=O)(=O)N1C[C@H]2CCN(Cc3ccc[nH]3)C[C@H]21,x,x,x,x,x,170%
CCCCn1c(C)c(C(=O)OCC)c2c(CN3CCOCC3)c(O)ccc21,-60*,-21%,-11%,-26%,-17%,u
COc1ccc(-c2cc([C@H]3CN4CC[C@H]3C[C@@H]4CNC(=O)c3cccs3)n(C)n2)cc1,x,x,x,x,x,67%
CCCCCSc1cc(O)c(C(CNC)C(C)C)cc1OC (configuration not stated),-68*,u,u,u,16µM*,u
